Screening data (PubChem)
Hits are enriched below; roughly 6.2% of the tested compounds scored in any of these assays.
HT1080 IDH1KD tx: qHTS for induction of synthetic lethality in tumor cells producing 2HG: qHTS for the HT-1080-IDH1KD cell line. HT-1080 IDH1 knockdown viability, ATP luminescence, 48 h. Potency, µM (series often up to 46.1 µM), for the others: top-dose activity, negative = toxicity, hits mostly cytotoxic. 360,000 compounds, 2% hits. AID 686971, 2013;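 also: 0% = DMSO wells and -100% = cell-free medium wells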
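In this qHTS, HT-1080 cells depleted of IDH1 are exposed for 48 h at 37 °C to compound titrations. Toxicity is scored from CellTiter-Glo luminescence, with DMSO as full viability and medium alone as none.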
KB-3-1 cytotox: qHTS assay for MDR1-selective chemotherapeutics: Primary screen using the parental adenocarcinoma cell KB-3-1 | 400,000 compounds, 1.4% hits | Potency, µM (highest dose often 46.1 µM), actives largely listed as cytotoxic | KB-3-1 viability, CellTiter-Glo ATP luminescence, 72 h | AID 1347075, 2019; also: % is scaled to controls: 0 for no effect and ±100 for the full control effect; nearly all actives have a fitted effect of over 60% in size
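Parental KB-3-1 adenocarcinoma cells in phenol-red-free DMEM with 10% FBS were pin-treated with compounds at several concentrations, incubated 72 h at 37 °C, and viability read by CellTiter-Glo luminescence; concentration-effect curves were fitted after normalization.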
HT1080NT lethal: qHTS for induction of synthetic lethality in tumor cells producing 2HG: qHTS for the HT-1080-NT fibrosarcoma cell line; 360,000 compounds, 1.6% hits; Potency, µM (doses to about 46.1 µM), for the others: top-dose activity, negative = less viability, actives largely listed as cytotoxic; HT-1080-NT fibrosarcoma viability, CellTiter-Glo ATP luminescence, 48 h;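 also: NT is the 2HG producing partner of a matched IDH1 knockdown line; 0% = DMSO-treated cells and -100% = media-only wells without cells; nearly all actives have a fitted effect of over 55% in size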
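750 cells/well, RPMI + 5% FBS; 2 h settle, compound pin-transfer, 48 h at 37 degrees C. CellTiter-Glo 10 min RT, luminescence. Normalized to DMSO and media-only wells.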
KB-V1 MDR tox: qHTS assay for MDR1-selective chemotherapeutics: Primary screen using the drug-selected MDR subline cells KB-V1; 400,000 compounds, 3.4% hits; KB-V1 MDR cells viability, CellTiter-Glo, 72 h; Potency, µM (highest dose often 46.1 µM), most hits filed as cytotoxic; also: % is scaled to controls: 0 for no effect and ±100 for the full control effect; nearly all actives have a fitted effect of over 60% in size
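Potencies derive from concentration-effect curves fitted to normalized luminescence (CellTiter-Glo) of KB-V1 cells treated for 72 h at 37 degrees C in phenol-red-free DMEM containing 10% FBS.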
S2 tox: Viability Counterscreen for Primary qHTS for Inhibitors of ATXN expression. S2 cells (HEK-293 line with an ATXN2-luciferase reporter) viability, CellTiter-Fluor protease fluorescence, 24 h. Potency, µM (titrated, usually from 56.7 µM), usual class: cytotoxic. 400,000 compounds, 0.49% hits; also: nearly all actives have a fitted effect of over 40% in size
ATXN2 expr inh: Primary qHTS for Inhibitors of ATXN expression | Potency, µM (top dose mostly 57 µM), without a hit: top-dose activity change, negative = inhibition, actives largely listed as inhibitors | 360,000 compounds, 0.72% hits | HEK-293 ATXN2-luciferase reporter, luminescence, 24 h; also: % is scaled to controls: 0 for no effect and ±100 for the full control effect; nearly all actives have a fitted effect of over 55% in size
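ATXN2-luciferase reporter cells (luciferase flanked by upstream and downstream ATXN2 gene portions) were treated 24 h at 37 °C with compounds at up to 57 uM. SteadyGlo luminescence gave expression; GF-AFC fluorescence gave viability.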
Numbers without * were called inactive; [ ] = remark or other dose. Calls follow the shape of the dose curve; as a rule, active = well fitted curve in the direction sought with a large enough effect; inconclusive = small, poorly fitted or top-dose-only effect, or another doubt; inactive = no such curve, though single readings can be large; an effect the other way counts as inactive or inconclusive. Potency is read from the fitted curve at half-maximal effect.

Results for CC(=O)C(Sc1nc(-c2ccccc2Cl)nc2c1c(=O)n(C)c(=O)n2C)C(=O)N(C)C (centres undefined) ?
KB-3-1 cytotox: inactive; KB-V1 MDR tox: inactive; S2 tox: inconclusive; ATXN2 expr inh: -15%

How did COc1ccc(S(=O)(=O)Cc2ccc(C(=O)NCCCN(C)c3ccccc3)o2)cc1 do in these assays?
HT1080 IDH1KD tx: -22%; KB-3-1 cytotox: inactive; HT1080NT lethal: -15%; KB-V1 MDR tox: 6.5µM*; S2 tox: inactive; ATXN2 expr inh: -13%

What do the screens show for `CC(=NNc1ccc2ccccc2n1)c1ccccc1O`?
HT1080 IDH1KD tx: 0%; KB-3-1 cytotox: inactive; HT1080NT lethal: 3%; KB-V1 MDR tox: 4.1µM*; S2 tox: inconclusive; ATXN2 expr inh: inconclusive

Results for O=C(Nc1ccc(N2CCN(C(=O)c3ccco3)CC2)c(Cl)c1)c1c(F)c(F)c(F)c(F)c1F ?
HT1080 IDH1KD tx: -8%; KB-3-1 cytotox: inconclusive; HT1080NT lethal: -7%; KB-V1 MDR tox: inactive; S2 tox: inconclusive; ATXN2 expr inh: 28µM*

Results for CC(Sc1nnnn1C)C(=O)NC1CCCc2ccccc21 (centres undefined) ?
HT1080 IDH1KD tx: 12%; KB-3-1 cytotox: inactive; HT1080NT lethal: 14%; KB-V1 MDR tox: inactive; S2 tox: inactive; ATXN2 expr inh: -18%[11.3 µM]

Results for CCc1ccccc1Nc1cc(C(=O)NCc2ccc(C)cc2)c2ccccc2n1 ?
KB-3-1 cytotox: inactive; KB-V1 MDR tox: inactive; S2 tox: inactive; ATXN2 expr inh: -8%

Results for CNCC(=O)Nc1ccc(Cl)c(C(F)(F)F)c1 ?
HT1080 IDH1KD tx: -5%; KB-3-1 cytotox: inactive; HT1080NT lethal: -13%; KB-V1 MDR tox: inactive; S2 tox: inactive; ATXN2 expr inh: -30%

What do the screens show for `O=C(Cc1ccc(-c2ccccc2)cc1)NCc1ccccc1`?
HT1080 IDH1KD tx: inconclusive; KB-3-1 cytotox: 0.082µM*; HT1080NT lethal: inconclusive; KB-V1 MDR tox: 0.29µM*; S2 tox: inactive; ATXN2 expr inh: 5%

What do the screens show for `Cc1cccc(C)c1NC(=O)C(=O)NCC(c1ccc2c(c1)OCO2)N1CCOCC1` (centres undefined)?
KB-3-1 cytotox: inactive; KB-V1 MDR tox: inactive; S2 tox: inactive; ATXN2 expr inh: 8%

Results for CC(CCc1ccccc1)NC(=O)COc1ccc(S(=O)(=O)N2CCOCC2)cc1[N+](=O)[O-] (centres undefined) ?
HT1080 IDH1KD tx: -13%; KB-3-1 cytotox: inactive; HT1080NT lethal: -12%; KB-V1 MDR tox: 21µM*; S2 tox: inactive; ATXN2 expr inh: -14%

How did Cc1cc(-c2nn(-c3ccccc3F)cc2CN2CCN(c3ccccn3)CC2)c(C)s1 do in these assays?
HT1080 IDH1KD tx: inconclusive; KB-3-1 cytotox: inactive; HT1080NT lethal: -4%; KB-V1 MDR tox: 16µM*; S2 tox: inactive; ATXN2 expr inh: 6%

What do the screens show for `Cc1cc(C=Nc2ccc(/C=C/c3ccnc4ccccc34)cc2)ccc1N(C)C`?
KB-3-1 cytotox: inactive; KB-V1 MDR tox: inactive

How did COc1ccc(NS(=O)(=O)c2cc(NC(=O)c3cnc(C)cn3)ccc2N2CCCC2)cc1 do in these assays?
HT1080 IDH1KD tx: 0%; KB-3-1 cytotox: inactive; HT1080NT lethal: -19%; KB-V1 MDR tox: 4.6µM*; S2 tox: inconclusive; ATXN2 expr inh: -5%
